# Hits are enriched below; roughly 3.9% of the tested compounds scored in any of these assays.
# CCHF vOTU inh: blocks the CCHF virus ovarian tumor domain protease; inhibition, % at 11.5 µM; AID 651958; CCHFV vOTU protease, Pep-AMC fluorescence; actives 0.55% (n = 370,000); note: 0% = vehicle wells with enzyme and 100% = no enzyme wells
# GDH-TPI counter: GDH-TPI coupled enzyme inhibition counter-screen. GDH-TPI coupled enzyme counterscreen, NADH absorbance. inhibition, % at 4.8 µM. actives 1.2% (n = 360,000). AID 588335;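 note: 0% = DMSO wells and 100% = wells lacking the enzyme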
# Vc quorum ag-1: quorum light induction in luxS cqsA deficient V. cholerae; V. cholerae BH1578 lux reporter, luminescence, 6 h; activation, % at 18.7 µM; actives 0.16% (n = 350,000); in the data active = activation mostly above about 9.7%, no sharp cut-off
# Mtb FBA inh: Mtb fructose-bisphosphate aldolase inhibition | P9WQA3 | purified M. tuberculosis FBA, fluorescence read-out | inhibition, % at 1 µM | actives 2.3% (n = 360,000); in the data active = inhibition above about 27%;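 note: 0% = vehicle and 100% = reference inhibitor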
# Target sequence (P9WQA3 whole entry, looked up): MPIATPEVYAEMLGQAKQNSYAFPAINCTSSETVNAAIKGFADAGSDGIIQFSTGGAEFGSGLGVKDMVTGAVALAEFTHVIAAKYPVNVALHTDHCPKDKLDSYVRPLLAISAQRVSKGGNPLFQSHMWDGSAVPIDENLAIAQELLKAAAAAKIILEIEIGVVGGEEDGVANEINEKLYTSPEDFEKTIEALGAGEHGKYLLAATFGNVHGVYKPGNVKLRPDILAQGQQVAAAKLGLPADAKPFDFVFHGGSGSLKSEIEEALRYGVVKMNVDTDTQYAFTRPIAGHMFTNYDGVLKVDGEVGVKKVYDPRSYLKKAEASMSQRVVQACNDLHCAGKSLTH
# Vc quorum ag-2: induces V. cholerae light production without autoinducers. shares compounds with Vc quorum ag-1. 620 tested, under 10 active. AID 602243. V. cholerae BH1578 lux reporter, luminescence, 6 h. activation, % at 50 µM; call rule not given here
# HeLa tox: cytotoxicity in HeLa cells at 24 hours; HeLa viability, CellTiter-Glo ATP luminescence; shares compounds with Vc quorum ag-1; 25 tested, under 10 active; AID 624140; activity change, negative = cytotoxicity, % at 35 µM;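 active = signal drop with fitted half-maximal concentration at or below twice the highest valid dose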
# Starred values were filed as active, the others as inactive; i = inactive; . = no result given. Cut-off read from the data, not from the text of the source, unless noted: active = inhibition above about 30%; inactive = the rest.
SMILES,CCHF vOTU inh,GDH-TPI counter,Vc quorum ag-1,Mtb FBA inh,Vc quorum ag-2,others
CCOCCCNC(=S)N1CCCN(c2nc3cc(C)cc(C)c3cc2C#N)CC1,-7,5,0,23,.,
O=C(N/N=C/c1cccnc1)c1ccccc1OCc1ccc(Br)cc1,6,7,0,-5,.,
CCC(=O)N1N=C(c2ccccc2)CC1c1ccccc1 (stereo not drawn),-8,0,-1,-1,.,
CC1(C(=O)NS(=O)(=O)c2cccc(Cl)c2)CCN1C(=O)COc1ccc(Cl)cc1 (stereo not drawn),5,8,i,0,.,
O=C1c2ccccc2C(=O)c2c1ccc1c(=O)n(C3CCCCC3)[nH]c21,-7,24,0,0,.,
COc1ccc(NC(=O)CC(c2ccco2)C(C)C)cc1 (stereo not drawn),1,0,-1,0,.,
Cc1ccc2cc(C(c3nnnn3C3CCCC3)N3CCN(c4ccc(F)cc4)CC3)c(=O)[nH]c2c1 (stereo not drawn),12,5,14,-1,0,
COc1ccc(CCN(C)C(=O)c2cc(S(=O)(=O)N3CCCCCC3)ccc2OC)cc1OC,-2,1,19,0,0,
COc1cc(/C=N/n2nnnc2N)ccc1O,-1,44*,0,2,.,
O=C(CSc1nnc(COc2ccc(Cl)cc2)o1)NC1CC2CCC1C2 (stereo not drawn),0,-11,0,0,.,
Cc1ccc(C)c(S(=O)(=O)N2CCN(C(=O)c3n[nH]c(=O)c4ccccc34)CC2)c1,0,2,32*,-1,323,
CSc1ccc(C#N)cc1NC(=O)c1ccc(Cl)cc1Cl,4,1,186*,1,0,
O=C1c2ccccc2NC2(CCCC2)N1NS(=O)(=O)c1ccccc1,-47,8,0,22,.,
O=C(c1cccc(S(=O)(=O)N2CCOCC2)c1)N(Cc1nnc(-c2ccccc2Cl)o1)C1CC1,11,6,i,3,.,
CCc1cc2c(COC(=O)c3cccc(S(C)(=O)=O)c3)cc(=O)oc2cc1O,-3,4,0,14,.,
COc1ccc(-c2cc(=O)[nH]c(NCc3ccccc3)n2)cc1,-1,20,-1,1,.,
COc1ccccc1NS(=O)(=O)c1cccc(C(=O)NCC(c2ccco2)N2CCCCC2)c1 (stereo not drawn),24,1,14,4,0,
Cc1ccc(C(=O)OCC(=O)NCC(F)(F)F)cc1C,1,-2,21,2,153,
Cc1cccc(N2CCN(C(=O)C34CC5CC(CC(C5)C3)C4)CC2)c1C,0,-7,22*,0,1,
O=C(OCc1ccccc1F)c1cnc(Cl)c(Cl)c1,4,-4,0,-4,.,
Cn1cnnc1SCCOc1ccc(Cl)cc1,-13,0,132*,3,91,
COc1ccccc1NC(=O)c1cc2c(CO)cnc(C)c2oc1=Nc1ccc(OC)c(OC)c1,13,-1,i,2,.,
Cc1cccc(-c2cc3nc4c(c(N5CCC6(CC5)OCCO6)n3n2)CCCC4)c1,-14,8,1,2,0,
Cc1cccc(C(=O)NCC(c2cccs2)N2CCOCC2)c1 (stereo not drawn),6,4,14,0,0,
CCc1ccc(NS(=O)(=O)c2cccs2)cc1,-11,6,21*,1,1,
SMILES,CCHF vOTU inh,GDH-TPI counter,Vc quorum ag-1,Mtb FBA inh,Vc quorum ag-2,others
O=C(c1ccccc1)c1cccc(NC(=O)C2CC2)c1,7,2,-2,-5,.,
CN(C)S(=O)(=O)c1cccc(NC(=O)COC(=O)c2ccc(Br)o2)c1,-5,17,14,6,0,
CC(=O)Cc1nsc(NC(=O)c2ccc(-c3ccc(Cl)cc3Cl)o2)n1,6,-1,i,2,.,
O=C(c1cn(-c2ccccc2)nc1-c1cccs1)N1CCOCC1,1,3,25*,-2,0,
Cc1ccc(C)n1-c1sc2c(c1C#N)CCC(C)C2 (stereo not drawn),4,-12,14,0,2,
CCS(=O)(=O)Nc1ccc(C(=O)OC)cc1,12,-11,17*,-1,0,
COc1cc(/C=C/C(=O)OCC(=O)NCCc2ccc(F)cc2)ccc1OC(F)F,-8,13,-3,3,.,
Cn1nc(-c2ccccc2)c2ncc(C(F)(F)F)cc21,.,6,0,28*,.,
O=S(=O)(c1ccccc1Cl)N1CCCC1c1nc(-c2ccccc2Cl)no1 (stereo not drawn),1,-16,0,-7,.,
CCOC(=O)[C@]12CCCC=C1N(Cc1ccc(Cl)cc1Cl)C(=O)[C@H](CC(=O)NCCCCc1ccccc1)C2,20,.,.,.,.,
COc1ccccc1N1CCN(CCCOc2ccc(F)cc2)CC1,0,-8,12,0,0,
CCCCN(CC)CCNC(=O)c1cn(-c2ccc(Cl)cc2)c(=O)c2ccccc12,-2,7,0,-1,.,
CN(Cc1cn[nH]c1-c1cc2ccccc2o1)CC1CCOCC1,-6,12,25*,0,1,
Cn1c(=O)c2c(nc(SCCN3CCOCC3)n2Cc2cccc3ccccc23)n(C)c1=O,4,-12,12,6,0,
Cc1cc(C)n(CCN(C)C(=O)C2CCC(=O)N(CCN3CCOCC3)C2)n1 (stereo not drawn),-6,-2,i,0,.,
CN1CC(C(=O)O)Cc2c1ccc1ccccc21 (stereo not drawn),-70,6,1,102*,.,
O=C(OCc1cc(=O)n2ccsc2n1)c1ccc(OC(F)F)cc1,-10,2,13,5,0,
O=C(Cc1ccccc1)Nc1ccccc1C(=O)Nc1ccccc1,-3,10,i,3,.,
Cc1ccc(S(=O)(=O)N2CCOCC2)cc1C(=O)OCC(=O)NC1CCS(=O)(=O)C1 (stereo not drawn),1,5,i,1,.,
CCC(C(=O)Nc1ccccc1N1CCCC1)c1cccc(OC)c1 (stereo not drawn),2,.,.,.,.,
COc1ccccc1NC(=O)Cc1csc(NC(=S)Nc2ccccc2)n1,3,-9,14,-6,0,
CCn1cc(C(=O)O)c(=O)c2cc(F)c(N3CCN(C(=S)NC(=O)c4cccc(F)c4)CC3)cc21,-13,14,-1,0,.,
CCN1CCN(C(=O)c2ccc(COc3ccc(Cl)cc3)o2)CC1,4,0,12,2,1,
CCOc1ccc(NC(=O)CC(=O)Nc2ccc(OCC)cc2)cc1,-6,1,-1,-3,.,
Cn1c(C(=O)NC2CCCCC2)cc2c(=O)n(C)c3ccccc3c21,13,13,245*,15,i,
CCN(CC(=O)NCc1cccs1)C(=O)c1ccc(N(C)S(=O)(=O)c2ccc(C)cc2)cc1,10,9,0,5,.,
O=C(/C=C/c1ccc([N+](=O)[O-])s1)N1CCCC1,14,4,i,-4,.,
COc1cc(C(=O)Nc2ccc(NC(=O)C(C)C)nc2)cc(OC)c1OC,1,0,6.7*,4,0,
Cc1ccc(/C=N/NC(=O)C(C)NC(=O)c2ccccc2)cc1 (stereo not drawn),14,6,-1,7,.,
COc1cc(NC(=O)c2ccccc2)c(OC)cc1NC(=O)CN1C(=O)N(C)C2(CCCCC2)C1=O,2,4,14,-2,1,
